Laboratory results published in the supplement of paper PMC9337992.
± gives the standard deviation of the averaged measurements.

Each compound was assayed on MDAMB231 (assay: cell proliferation (confluence) relative to DMSO control; higher = less growth inhibition). Conditions: 5 uM; 6 d.
Protocol: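 Epigenetic chemical probe screen: 15 TNBC cell lines, 500 cells per well in 384-well plates, treated with 5 uM of each of 36 SGC probes for 6 d. Confluency was imaged by IncuCyte ZOOM and normalised to DMSO control wells. Four replicate wells per compound.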

SMILES | cell proliferation [%]
c1ccc([C@@H]2C[C@H]2NC2CCNCC2)cc1 | 98.48 ± 0.8
COc1cc(C(=O)N2CC[C@@H](O)[C@@H](N)C2)cc2nc(-c3cc4ccccc4n3CC3CC3)n(C)c12 | 88.8 ± 9.1
O=C(O)CNC(=O)c1c(O)c2ccccc2n(Cc2ccccc2)c1=O | 97.33 ± 0.35
